# Measurements taken from PubChem BioAssay (NCI).
# The panel holds about 79,000 compounds, 15% with a hit somewhere; the sample as a whole holds those more often. Values without a mark were called inactive. The source made the active and inactive calls. No stated cut-off is given here; in the data, active means growth inhibition above about 70%; inactive means the rest.
# Test: NCI Yeast Anticancer Drug Screen. Data for the mgt1 strain (AID 153)
# Conditions: S. cerevisiae mgt1 mutant growth inhibition, hits give high values
# Description: Growth inhibition of yeast strains with defined genetic alterations is measured as a screen for potential anti-cancer activity. Selected strains with alterations in DNA damage repair or cell cycle control were exposed to compounds and growth inhibition was measured relative to vehicle treated controls. The strain used in this assay is mgt1
SMILES,growth inhibition (at 1.2 µM) [%],growth inhibition (at 3.7 µM),growth inhibition (at 11.0 µM),growth inhibition (at 33.0 µM),growth inhibition (at 100.0 µM)
COc1ccc(C2CC(C)(N3CCCC3)Oc3cc4c(cc32)OCO4)cc1 (stereo not given),-1,-1%,-3%,-5%,85% (active)
O=C(O)c1cc2c(cc1S(=O)(=O)O)C1C(C3C2C2(Cl)C(Cl)=C(Cl)C3(Cl)C2(Cl)Cl)C2(Cl)C(Cl)=C(Cl)C1(Cl)C2(Cl)Cl (stereo not given),2,-1%,22%,92% (active),96% (active)
O=C(C#Cc1ccccc1)Nc1ccccc1,-5,-10%,-4%,58%,97% (active)
CS(=O)(=O)O.[Ag],65,99% (active),99% (active),99% (active),98% (active)
CCCCCCCN1C(=O)c2ccccc2C1=O,-7,-6%,-5%,9%,31%
O=C1CCC(Cc2ccccc2)CN1 (stereo not given),-1,-5%,-1%,68%,93% (active)
COc1ccc2c3c1OC(C)C31CC(=O)CCC1CC2 (stereo not given),-8,-5%,-4%,-2%,-1%
O=S1(=O)CCC2=CC(C(F)(F)F)=CC(C(F)(F)F)=CN21,15,27%,55%,82% (active),98% (active)
